Tests used:
Experiment in all cases: DAPPL (digital affinity profiling via proximity ligation, sequencing); 10 mM Tris-HCl pH 7.5, 50 mM NaCl, 1 mM DTT, 4% glycerol, room temperature, 30 min; GST-TFs on glutathione beads, 16-mer random dsDNA library, 0.1% formaldehyde crosslink after washing; high values mean tight binding
Details in all cases: protein: recombinant; tags: N-terminal GST; dsDNA, one strand shown
[1] = biological target: T1, FLI1 (Homo sapiens, UniProt Q01543 1-452)
T1 sequence: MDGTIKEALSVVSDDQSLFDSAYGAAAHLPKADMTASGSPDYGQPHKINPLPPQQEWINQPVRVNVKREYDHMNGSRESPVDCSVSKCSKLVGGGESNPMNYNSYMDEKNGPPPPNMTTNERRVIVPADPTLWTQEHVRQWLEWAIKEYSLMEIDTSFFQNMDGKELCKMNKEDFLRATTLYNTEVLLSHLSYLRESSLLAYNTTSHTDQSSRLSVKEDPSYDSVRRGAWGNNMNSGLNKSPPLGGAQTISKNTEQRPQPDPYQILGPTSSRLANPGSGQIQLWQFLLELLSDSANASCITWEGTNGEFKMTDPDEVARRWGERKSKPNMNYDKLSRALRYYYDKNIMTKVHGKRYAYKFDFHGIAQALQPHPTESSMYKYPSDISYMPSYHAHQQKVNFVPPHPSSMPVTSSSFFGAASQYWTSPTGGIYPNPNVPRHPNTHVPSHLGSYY
Outline: (§1)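 Each value of binding signal is a hexamer's read frequency for a factor divided by the same hexamer's frequency in the tag-only sample. Barcoded, bead-captured GST fusions of human transcription factors made in yeast were pooled with that sample and incubated with 200 nmole of a random double-stranded 16-mer DNA library in Tris/NaCl/DTT/glycerol buffer at room temperature for 30 min. Washing, 0.1% formaldehyde crosslinking, proximity ligation, PCR and Illumina NextSeq500 sequencing followed.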

[2] = biological target: T2, ELK1 (Homo sapiens, UniProt P19419 1-428)
T2 sequence: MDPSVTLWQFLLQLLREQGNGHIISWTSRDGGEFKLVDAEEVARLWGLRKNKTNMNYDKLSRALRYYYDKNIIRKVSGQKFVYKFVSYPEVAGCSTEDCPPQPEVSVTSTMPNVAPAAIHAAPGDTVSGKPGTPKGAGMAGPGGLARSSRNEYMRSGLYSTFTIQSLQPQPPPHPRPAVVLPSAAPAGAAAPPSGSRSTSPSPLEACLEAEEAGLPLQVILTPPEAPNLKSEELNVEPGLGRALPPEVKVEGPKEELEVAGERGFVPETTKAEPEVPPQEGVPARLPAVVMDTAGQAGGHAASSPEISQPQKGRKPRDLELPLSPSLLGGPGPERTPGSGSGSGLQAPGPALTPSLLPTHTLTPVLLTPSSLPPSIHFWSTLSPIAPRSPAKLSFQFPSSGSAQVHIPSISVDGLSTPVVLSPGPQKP
Outline: as §1

[3] = biological target: T3, GABPA (Homo sapiens, UniProt Q06546 1-454)
T3 sequence: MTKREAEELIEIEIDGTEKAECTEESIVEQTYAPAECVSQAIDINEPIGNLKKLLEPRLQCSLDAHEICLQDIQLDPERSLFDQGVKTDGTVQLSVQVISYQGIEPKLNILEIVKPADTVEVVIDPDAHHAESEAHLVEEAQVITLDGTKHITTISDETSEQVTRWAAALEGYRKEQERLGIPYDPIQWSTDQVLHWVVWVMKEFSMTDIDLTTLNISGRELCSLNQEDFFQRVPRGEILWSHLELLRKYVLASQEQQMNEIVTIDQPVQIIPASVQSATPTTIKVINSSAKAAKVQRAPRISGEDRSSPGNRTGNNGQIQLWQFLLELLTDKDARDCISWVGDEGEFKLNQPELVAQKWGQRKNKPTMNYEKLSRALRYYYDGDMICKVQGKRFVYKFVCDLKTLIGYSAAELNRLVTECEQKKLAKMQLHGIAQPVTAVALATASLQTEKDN
Outline: as §1

[4] = biological target: T4, ERG (Homo sapiens, UniProt P11308 1-479)
T4 sequence: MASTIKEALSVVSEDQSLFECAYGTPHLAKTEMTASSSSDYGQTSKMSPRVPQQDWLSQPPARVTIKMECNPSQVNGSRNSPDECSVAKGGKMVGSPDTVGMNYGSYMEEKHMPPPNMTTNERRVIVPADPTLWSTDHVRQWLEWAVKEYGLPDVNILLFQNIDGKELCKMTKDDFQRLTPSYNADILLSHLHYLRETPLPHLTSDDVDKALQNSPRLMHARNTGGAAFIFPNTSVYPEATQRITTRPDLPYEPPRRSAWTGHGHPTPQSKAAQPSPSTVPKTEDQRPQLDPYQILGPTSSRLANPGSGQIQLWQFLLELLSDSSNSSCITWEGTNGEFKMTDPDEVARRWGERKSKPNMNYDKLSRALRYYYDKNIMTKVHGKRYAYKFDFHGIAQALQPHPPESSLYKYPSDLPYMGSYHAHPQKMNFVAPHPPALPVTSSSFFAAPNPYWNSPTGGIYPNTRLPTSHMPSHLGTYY
Outline: as §1

[5] = biological target: ELF1 (Homo sapiens, UniProt P32519 1-619)
Outline: as §1

[6] = biological target: SPI1 (Homo sapiens, UniProt P17947 1-270)
Outline: as §1

[7] = biological target: T5, ELK3 (Homo sapiens, UniProt P41970 1-407)
T5 sequence: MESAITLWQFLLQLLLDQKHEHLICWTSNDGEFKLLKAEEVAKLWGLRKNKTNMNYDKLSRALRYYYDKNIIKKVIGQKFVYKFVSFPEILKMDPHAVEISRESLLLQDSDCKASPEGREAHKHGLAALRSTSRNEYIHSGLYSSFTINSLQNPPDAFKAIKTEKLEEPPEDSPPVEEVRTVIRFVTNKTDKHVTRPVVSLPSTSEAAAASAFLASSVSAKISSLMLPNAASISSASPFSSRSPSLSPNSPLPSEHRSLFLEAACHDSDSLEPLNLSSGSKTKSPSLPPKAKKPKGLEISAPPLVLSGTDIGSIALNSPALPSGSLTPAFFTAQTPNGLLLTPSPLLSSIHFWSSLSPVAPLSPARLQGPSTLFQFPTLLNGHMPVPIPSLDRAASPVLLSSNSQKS
Outline: as §1

[8] = biological target: T6, FEV (Homo sapiens, UniProt Q99581 1-238)
T6 sequence: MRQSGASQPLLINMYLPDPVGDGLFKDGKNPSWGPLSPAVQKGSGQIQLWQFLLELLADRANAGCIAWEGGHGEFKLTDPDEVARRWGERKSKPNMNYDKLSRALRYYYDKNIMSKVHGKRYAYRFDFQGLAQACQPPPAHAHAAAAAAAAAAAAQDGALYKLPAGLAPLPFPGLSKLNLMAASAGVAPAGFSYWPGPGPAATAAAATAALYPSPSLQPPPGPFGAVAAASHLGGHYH
Outline: as §1

[9] = biological target: ETV5 (Homo sapiens, UniProt P41161 1-510)
Outline: as §1

[10] = biological target: T7, SPIC (Homo sapiens, UniProt Q8N5J4 1-248)
T7 sequence: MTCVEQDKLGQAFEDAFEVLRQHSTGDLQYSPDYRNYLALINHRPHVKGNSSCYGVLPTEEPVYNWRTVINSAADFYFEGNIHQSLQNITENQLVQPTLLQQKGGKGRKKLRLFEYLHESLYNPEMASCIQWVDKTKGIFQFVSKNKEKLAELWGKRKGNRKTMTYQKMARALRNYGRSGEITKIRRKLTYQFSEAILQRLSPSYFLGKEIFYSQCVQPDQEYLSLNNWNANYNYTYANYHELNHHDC
Outline: as §1

[11] = biological target: ELF4 (Homo sapiens, UniProt Q99607 1-663)
Outline: as §1

[12] = biological target: T8, ELK4 (Homo sapiens, UniProt P28324-2 1-405)
T8 sequence: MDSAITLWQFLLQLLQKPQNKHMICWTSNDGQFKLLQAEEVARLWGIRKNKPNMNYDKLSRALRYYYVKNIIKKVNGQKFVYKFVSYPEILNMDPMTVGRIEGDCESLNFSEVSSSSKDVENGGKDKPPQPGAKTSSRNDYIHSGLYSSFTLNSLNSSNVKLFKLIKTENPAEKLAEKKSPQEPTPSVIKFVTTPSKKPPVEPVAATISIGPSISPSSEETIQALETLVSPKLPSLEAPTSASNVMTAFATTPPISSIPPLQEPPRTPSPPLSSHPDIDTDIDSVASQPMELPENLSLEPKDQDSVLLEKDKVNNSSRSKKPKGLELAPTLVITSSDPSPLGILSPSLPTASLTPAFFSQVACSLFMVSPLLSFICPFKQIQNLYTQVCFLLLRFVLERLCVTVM
Outline: as §1

[13] = biological target: T9, ETV2 (Homo sapiens, UniProt O00321 1-342)
T9 sequence: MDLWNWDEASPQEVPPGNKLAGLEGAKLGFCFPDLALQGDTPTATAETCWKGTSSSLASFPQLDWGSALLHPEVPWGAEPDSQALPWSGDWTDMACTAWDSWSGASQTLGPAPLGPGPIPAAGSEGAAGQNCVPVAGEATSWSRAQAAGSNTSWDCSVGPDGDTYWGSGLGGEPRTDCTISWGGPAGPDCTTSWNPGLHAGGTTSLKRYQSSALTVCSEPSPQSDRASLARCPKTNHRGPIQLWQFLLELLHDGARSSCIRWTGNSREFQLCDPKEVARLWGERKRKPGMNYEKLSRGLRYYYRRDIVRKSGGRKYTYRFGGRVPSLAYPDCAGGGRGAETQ
Outline: as §1

[14] = biological target: T10, EHF (Homo sapiens, UniProt Q9NZC4 1-300)
T10 sequence: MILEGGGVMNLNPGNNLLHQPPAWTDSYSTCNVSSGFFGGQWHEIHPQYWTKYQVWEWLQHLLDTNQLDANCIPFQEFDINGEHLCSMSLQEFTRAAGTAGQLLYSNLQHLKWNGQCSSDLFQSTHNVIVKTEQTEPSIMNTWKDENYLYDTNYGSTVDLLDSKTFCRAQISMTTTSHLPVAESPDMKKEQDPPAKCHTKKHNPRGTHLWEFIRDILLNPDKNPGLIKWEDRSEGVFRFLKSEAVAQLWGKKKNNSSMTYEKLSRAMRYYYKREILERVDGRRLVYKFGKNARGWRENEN
Outline: as §1

[15] = biological target: SPIB (Homo sapiens, UniProt Q01892 1-262)
Outline: as §1

[16] = biological target: CRX (Homo sapiens, UniProt O43186 1-299)
Outline: as §1

ELF4, sequence (Q99607 whole entry): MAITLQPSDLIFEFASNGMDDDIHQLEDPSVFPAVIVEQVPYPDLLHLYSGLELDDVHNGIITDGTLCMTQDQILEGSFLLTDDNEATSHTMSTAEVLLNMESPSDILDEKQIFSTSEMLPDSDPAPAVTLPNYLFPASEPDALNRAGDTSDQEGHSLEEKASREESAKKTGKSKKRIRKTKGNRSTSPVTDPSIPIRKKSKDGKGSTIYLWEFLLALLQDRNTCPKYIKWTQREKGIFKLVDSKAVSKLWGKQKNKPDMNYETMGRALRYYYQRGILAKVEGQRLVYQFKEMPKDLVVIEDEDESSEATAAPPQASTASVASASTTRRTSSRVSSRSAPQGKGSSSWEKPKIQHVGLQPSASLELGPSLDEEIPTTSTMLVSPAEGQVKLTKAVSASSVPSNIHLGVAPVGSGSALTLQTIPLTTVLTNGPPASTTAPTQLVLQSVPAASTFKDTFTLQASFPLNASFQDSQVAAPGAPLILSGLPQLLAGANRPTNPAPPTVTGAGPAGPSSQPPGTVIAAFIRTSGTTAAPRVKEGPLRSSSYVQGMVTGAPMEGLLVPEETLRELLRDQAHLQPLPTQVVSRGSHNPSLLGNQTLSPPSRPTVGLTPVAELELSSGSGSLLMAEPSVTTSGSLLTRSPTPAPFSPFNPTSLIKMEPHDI
ELF1, sequence (P32519 whole entry): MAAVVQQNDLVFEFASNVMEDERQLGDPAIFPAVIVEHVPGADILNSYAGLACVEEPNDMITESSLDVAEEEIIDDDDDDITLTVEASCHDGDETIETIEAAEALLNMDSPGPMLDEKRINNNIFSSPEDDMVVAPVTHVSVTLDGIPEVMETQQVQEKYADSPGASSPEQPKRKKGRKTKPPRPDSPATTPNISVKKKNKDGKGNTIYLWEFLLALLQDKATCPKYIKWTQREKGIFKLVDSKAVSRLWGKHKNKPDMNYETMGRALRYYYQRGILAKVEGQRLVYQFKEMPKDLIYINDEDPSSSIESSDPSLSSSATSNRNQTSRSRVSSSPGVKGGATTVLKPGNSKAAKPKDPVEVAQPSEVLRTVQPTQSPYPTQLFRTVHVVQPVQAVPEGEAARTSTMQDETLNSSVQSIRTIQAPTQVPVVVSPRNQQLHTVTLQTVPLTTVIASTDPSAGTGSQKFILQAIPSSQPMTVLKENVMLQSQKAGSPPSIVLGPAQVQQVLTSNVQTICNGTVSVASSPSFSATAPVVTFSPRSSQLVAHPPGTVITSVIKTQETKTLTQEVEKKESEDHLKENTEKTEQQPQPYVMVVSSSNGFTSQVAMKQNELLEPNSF
ETV5, sequence (P41161 whole entry): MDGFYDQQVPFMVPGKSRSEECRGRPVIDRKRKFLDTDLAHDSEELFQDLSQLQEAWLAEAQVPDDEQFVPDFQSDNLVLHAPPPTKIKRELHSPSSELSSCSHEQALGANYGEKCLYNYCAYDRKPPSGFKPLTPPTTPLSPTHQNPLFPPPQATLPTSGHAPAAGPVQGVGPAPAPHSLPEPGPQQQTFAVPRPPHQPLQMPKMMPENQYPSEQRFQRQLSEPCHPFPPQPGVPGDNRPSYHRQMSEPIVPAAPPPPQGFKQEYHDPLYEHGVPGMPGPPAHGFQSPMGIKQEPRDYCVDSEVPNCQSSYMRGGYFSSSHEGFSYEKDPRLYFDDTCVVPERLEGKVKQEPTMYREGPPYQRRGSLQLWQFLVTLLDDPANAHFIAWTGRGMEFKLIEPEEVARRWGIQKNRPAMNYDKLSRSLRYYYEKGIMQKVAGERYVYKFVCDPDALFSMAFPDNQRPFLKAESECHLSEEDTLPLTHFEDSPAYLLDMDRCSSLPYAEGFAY
SPIB, sequence (Q01892 whole entry): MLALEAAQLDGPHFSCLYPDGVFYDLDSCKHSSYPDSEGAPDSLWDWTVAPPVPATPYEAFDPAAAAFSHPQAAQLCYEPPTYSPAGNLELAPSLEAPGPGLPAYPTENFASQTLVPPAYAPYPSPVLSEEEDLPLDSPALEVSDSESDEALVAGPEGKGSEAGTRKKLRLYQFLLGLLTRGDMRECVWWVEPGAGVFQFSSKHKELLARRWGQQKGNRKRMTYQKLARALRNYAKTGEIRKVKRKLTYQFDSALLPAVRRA
CRX, sequence (O43186 whole entry): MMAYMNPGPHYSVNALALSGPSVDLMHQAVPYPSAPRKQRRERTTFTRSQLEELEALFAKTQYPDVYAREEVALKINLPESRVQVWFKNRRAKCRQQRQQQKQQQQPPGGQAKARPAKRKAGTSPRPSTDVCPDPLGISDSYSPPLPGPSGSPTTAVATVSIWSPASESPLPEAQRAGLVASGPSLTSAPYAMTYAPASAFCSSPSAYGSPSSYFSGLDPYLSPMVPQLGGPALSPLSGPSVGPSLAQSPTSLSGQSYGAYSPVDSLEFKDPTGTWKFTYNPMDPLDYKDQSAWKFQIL

Row | Sequence | binding signal [1] | binding signal [2] | binding signal [3] | binding signal [4] | binding signal [5] | binding signal [6] | binding signal [7] | binding signal [8] | binding signal [9] | binding signal [10] | binding signal [11] | binding signal [12] | binding signal [13] | binding signal [14] | binding signal [15] | binding signal [16]
1 | GCTGGC | 1.01 fold enrichment (6-mer frequency, TF over GST control) | 1.21 fold enrichment (6-mer frequency, TF over GST control) | 1.02 fold enrichment (6-mer frequency, TF over GST control) | 1.01 fold enrichment (6-mer frequency, TF over GST control) | 1.11 fold enrichment (6-mer frequency, TF over GST control) | 1 fold enrichment (6-mer frequency, TF over GST control) | 1.03 fold enrichment (6-mer frequency, TF over GST control) | 1.06 fold enrichment (6-mer frequency, TF over GST control) | 1.02 fold enrichment (6-mer frequency, TF over GST control) | 1.12 fold enrichment (6-mer frequency, TF over GST control) | 1.15 fold enrichment (6-mer frequency, TF over GST control) | 1.1 fold enrichment (6-mer frequency, TF over GST control) | 1.07 fold enrichment (6-mer frequency, TF over GST control) |  |  | 
2 | TGCCTA | 1.02 fold enrichment (6-mer frequency, TF over GST control) | 1.12 fold enrichment (6-mer frequency, TF over GST control) | 1.01 fold enrichment (6-mer frequency, TF over GST control) |  | 1.11 fold enrichment (6-mer frequency, TF over GST control) | 1.04 fold enrichment (6-mer frequency, TF over GST control) |  | 1.05 fold enrichment (6-mer frequency, TF over GST control) | 1 fold enrichment (6-mer frequency, TF over GST control) | 1.18 fold enrichment (6-mer frequency, TF over GST control) | 1.09 fold enrichment (6-mer frequency, TF over GST control) | 1.24 fold enrichment (6-mer frequency, TF over GST control) | 1.17 fold enrichment (6-mer frequency, TF over GST control) | 1.09 fold enrichment (6-mer frequency, TF over GST control) | 1.07 fold enrichment (6-mer frequency, TF over GST control) | 1.08 fold enrichment (6-mer frequency, TF over GST control)

— PMC7862700, “An all-to-all approach to the identification of sequence-specific readers for epigenetic DNA modifications on cytosine”
